Results reported in PubChem BioAssay.
Unmarked numbers belong to inactive results. Activity calls are given as the source filed them. Cut-off read from the data, not from the text of the source: active = fold change permeability below about 0.7 or above about 1.3; inactive = in between.

Assay: compounds altering in vitro BBB leakiness – cell-based, FITC-avidin fluorescence, HTS, primary screen (AID 1963498); note: test concentration not given here
Details: brain endothelial barrier, actives lie on both sides

Row | SMILES | fold change permeability
1 | CC(C)=CCOc1c2occc2cc2ccc(=O)oc12 | 1.5 (active)
2 | CC(C)NC(C)Cc1ccc(I)cc1 (stereo not drawn) | 1.8 (active)
3 | O=C1CCCN1CC#CCN1CCCC1 | 0.8
4 | C[N+]1(C)[C@@H]2CC[C@H]1CC(OC(=O)C(CO)c1ccccc1)C2 (stereo partly drawn) | 1
5 | CC1=NN=C(c2ccc(N)cc2)c2cc3c(cc2C1)OCO3 | 1.1
6 | Clc1ccc(C(Cn2ccnc2)OCc2csc3c(Cl)cccc23)c(Cl)c1 (stereo not drawn) | 1.2
7 | NC(=O)CN1CCCC1=O | 1.2
8 | CC(C)(C)NCC(O)c1ccccc1Cl (stereo not drawn) | 0.7 (active)
9 | CCN1C[C@]2(COC)[C@H](O)C[C@H](OC)[C@]34C1[C@H]([C@H](OC)[C@H]23)[C@]1(OC(C)=O)[C@H]2[C@@H](OC(=O)c3ccccc3)[C@](O)(C[C@H]24)[C@@H](OC)[C@@H]1O | 1
10 | CC[N+](CC)(CC)CC | 1.1
11 | CC(=O)[C@H]1CCC2C3CC[C@H]4C[C@H](O)CC[C@]4(C)C3CC[C@@]21C (stereo partly drawn) | 0.9
12 | COc1cc2c(c(OC)c1OC)-c1ccc(SC)c(=O)cc1[C@@H](NC(C)=O)CC2 | 1.7 (active)
13 | O=C1C=CC(=O)C=C1 | 1
14 | c1ccc2c(c1)[I+]c1ccccc1-2 | 1.7 (active)
15 | NCC(CC(=O)O)c1ccc(Cl)cc1 (stereo not drawn) | 1.1
16 | CS(=N)(=O)CC[C@H](N)C(=O)O (stereo partly drawn) | 0.8
17 | CC(N)Cc1c[nH]c2ccc(OCc3cccs3)cc12 (stereo not drawn) | 1.3 (active)
18 | CC[C@@H](CO)NC(=O)[C@@H]1C=C2c3cccc4c3c(cn4C)C[C@H]2N(C)C1 | 0.7 (active)
